# Measured values taken from PubChem BioAssay (NCATS).
# Records with an inconclusive call do not appear. Activity calls are given as the source filed them. Unless noted, calls follow the shape of the dose curve; as a rule, active = well fitted curve in the direction sought with a large enough effect; inconclusive = small, poorly fitted or top-dose-only effect, or another doubt; inactive = no such curve, though single readings can be large; an effect the other way counts as inactive or inconclusive.
# Experiments:
# [1] = qHTS Assay for Identification of Small Molecule Agonists for NFkB Signaling Pathway. (AID 624478);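 also: compounds tested together with TNF alpha at its EC50 of 10 pM; 0% is about no effect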
# How it was run: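 ME-180 cervical carcinoma, stable NFkB-RE beta-lactamase reporter; 1000 cells/well, overnight attachment; cpd + TNF alpha 10 pM final, 5 h 37 C; LiveBLAzer 2 h RT; FRET 460/530 nm, ex 405 nm.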
# [2] = qHTS Assay for Identification of Small Molecule Antagonists for NFkB Signaling Pathway. (AID 624479; calls by dose curve;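 also: pathway stimulated with TNF alpha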; also: potency is read from the fitted curve at half-maximal effect)
# [3] = Cell Proliferation Assay against the TMD8 Cell Line (AID 651645); conditions: TMD8 DLBCL cell line proliferation/viability; at 46.1 µM (top of the series);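 also: cells exposed to compound for 48 h before reading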
# How it was run: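 TMD8 ABC DLBCL cells, 500 per well in phenol red-free RPMI with 5% FBS, were treated with compound by pin transfer and incubated 48 hours at 37C, 5% CO2. Viability was read by CellTiter-Glo luminescence, normalised to DMSO (100%) and 9.2 uM bortezomib (0%).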
# [4] = Cell Proliferation Assay against the HBL1 Cell Line (AID 651646); conditions: HBL1 DLBCL cells; at 46.1 µM (top of the series);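 also: cells exposed to compound for 48 h before reading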
# How it was run: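 Luminescent ATP read-out (CellTiter-Glo) after 48 h compound exposure of HBL1 cells at 37 °C; percent activity was scaled between DMSO as 100% and 9.2 uM bortezomib (final) as 0%.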
# [5] = target: Tyrosine-protein kinase Yes (Homo sapiens) (UniProt P07947); assay: qHTS for small molecule inhibitors of Yes1 kinase: Primary Screen (AID 686947); also: nearly all actives have a fitted effect of over 60% in size; also: potency is read from the fitted curve at half-maximal effect
# How it was run: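 Yes1 (4 nM) preincubated 20 min with compound, then 60 min room-temperature reaction with 0.1 mM ATP and 0.3 mg/mL poly(E4Y) in pH 7.5 Tris, 10 mM MgCl2. ADP measured by ADP-Glo luminescence, normalised to enzyme/no-enzyme controls.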
# [6] = Cytotoxicity counterscreen for NFkB agonists and antagonists (AID 624476); conditions: NFkB reporter cell line viability counterscreen; also: potency is read from the fitted curve at half-maximal effect
# [7] = Cell Proliferation Assay against the TMD8 Cell Line (Caspase readout at 8 hrs) (AID 651713); also: potency is read from the fitted curve at half-maximal effect
# How it was run: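 Seed log-phase TMD8 cells, add compound by pin tool, incubate 8 h at 37C under 5% CO2, equilibrate to room temperature, add Caspase-Glo, wait 15 min, read luminescence; percent activity uses DMSO and 9.2 uM bortezomib controls.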
# [8] = Cell Proliferation Assay against the TMD8 Cell Line (Caspase readout at 16 hrs) (AID 651712); conditions: TMD8 lymphoma cells, caspase activation luminescence; also: potency is read from the fitted curve at half-maximal effect
# How it was run: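 Apoptotic response of TMD8 cells was judged from caspase 3/7 activation following a 16 hour compound incubation at 37 °C. Luminescent signal was converted to percent activity, with DMSO set as 0% and 9.2 uM final bortezomib as 100%.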
# [9] = qHTS of Trypanosoma Brucei Inhibitors: LOPAC Validation (AID 624147); also: 0% is about no effect
# How it was run: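 Luminescence from Kinase-Glo Plus, added after a 45-minute room-temperature reaction, served as the end-point read-out. The enzyme and substrate were preincubated with compound before ADP (130 uM final) initiated turnover. Concentration-effect curves came from normalized qHTS data.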
# [10] = target: Glucagon-like peptide 1 receptor (Homo sapiens) (UniProt P43220); assay: qHTS of GLP-1 Receptor Agonists: LOPAC Validation (AID 624148);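 also: luminescence from a luciferase reporter switched on by cAMP; 0% is about no effect; higher luminescence signal means agonism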
# How it was run: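 Agonism scored as increased luciferase luminescence driven by cAMP in HEK293 clones carrying GLP-1R. Cells settled 12 hours, received compound for 4-6 hr at 37 deg C, 5% CO2, and were read after 12 min detection reagent at RT.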
# [11] = qHTS of Nrf2 Activators: LOPAC Validation (AID 624149); also: 0% is about no effect
# How it was run: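 Luminescence read-out of ARE-luciferase activation: AREc32_Fluc cells treated with compounds for 24 hr at 37 deg C, then lysed with Steady-Glo for 30 min at room temperature before reading.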
# [12] = HTS Assay for Allosteric Antagonists of the Human D2 Dopamine Receptor: Hit Validation in HTRF (AID 624455);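 also: stable D1 dopamine receptor cell line scored for blocking the D1 response; % is scaled to controls: 0 for no effect and ±100 for the full control effect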
# How it was run: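 First, antagonism was screened by calcium flux in a force-coupled, inducible Hek293 Trex D2 line challenged with EC80 dopamine. Hits then went into an HTRF assay in cells stably expressing D1, testing inhibition of the D1 response.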
# [13] = qHTS assay for small molecule agonists of the antioxidant response element (ARE) signaling pathway (AID 651741; active = well fitted activation curve with a large enough effect in the signal ratio; the % refers to the signal ratio; also: potency is read from the fitted curve at half-maximal effect); conditions: HepG2 ARE-bla reporter, beta-lactamase FRET ratio, 16 h
# How it was run: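 Quantitative HTS in HepG2 cells stably expressing an ARE-beta-lactamase reporter; 16 h compound exposure at 37 C, followed by 2 h room-temperature incubation with LiveBLAzer B/G FRET substrate and fluorescence measurement.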
# [14] = qHTS assay for small molecule activators of the p53 signaling pathway (AID 651743; active = well fitted activation curve with a large enough effect in the signal ratio, not every such curve was filed as active; the % refers to the signal ratio; also: % of control where 0% means no effect); conditions: HCT-116 p53RE-bla, beta-lactamase FRET ratio, 16 h; stronger effect = higher value
# How it was run: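 Read-out is fluorescence intensity from the LiveBLAzer B/G FRET substrate, added for 2 hours at room temperature after HCT-116 p53RE-bla cells had been incubated with compounds for 16 hours at 37 C.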
# [15] = qHTS assay for small molecule activators of the nuclear factor-kappa B (NF-kB) signaling pathway (AID 651749; active = well fitted activation curve with a large enough effect in the signal ratio; the % refers to the signal ratio; also: % of control where 0% means no effect); conditions: NF-kB-bla ME-180 cells, beta-lactamase FRET ratio, 16 h; stronger effect = higher value
# How it was run: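 Readout: beta-lactamase reporter driven by an NF-kB response element, detected fluorescently as loss of FRET. Cells were the ME-180 line, treated 16 hr at 37C with pin-transferred compound.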
# [16] = target: Tumor necrosis factor (Homo sapiens) (UniProt P01375); assay: qHTS assay to identify small molecules that stimulate Tumor Necrosis Factor-alpha (TNF-alpha) secretion (AID 651757; active = well fitted curve in the direction sought with a large enough effect in the signal ratio; the % refers to the signal ratio; also: 0% is about no effect)
# How it was run: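 Read-out is HTRF, a TR-FRET sandwich of cryptate- and XL665-labeled anti-TNF-alpha antibodies detecting cytokine secreted by THP-1 cells. Cells had been incubated with test compounds at 37 C for 17 hrs beforehand.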
# [17] = qHTS assay to identify small molecules that stimulate interleukin-8 (IL-8) secretion (AID 651758; active = well fitted activation curve with a large enough effect in the signal ratio; the % refers to the signal ratio; also: 0% is about no effect)
# How it was run: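 Secreted IL-8 measured by TR-FRET sandwich (cryptate and XL665 antibodies) from THP-1 cells exposed to compound overnight (16 hrs, 37 C).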
# [18] = qHTS assay for environmental chemicals that activate the Aryl hydrocarbon Receptor (AhR) signaling pathway (AID 651777); conditions: 1A2-DRE human hepatoma cells, luciferase, 24 h; stronger effect = higher value; also: % of control where 0% means no effect; nearly all actives have a fitted effect of over 15% in size
# How it was run: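 Luminescence read-out: One-Glo added for 30 min at RT after 24 hr compound treatment (37 C, 5% CO2) of human hepatoma cells expressing a DRE/CYP1A2 promoter–luciferase reporter; increased signal indicates AhR activation.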
# [19] = target: Peroxisome proliferator-activated receptor alpha (Homo sapiens) (UniProt Q07869); assay: qHTS assay for small molecule agonists of the peroxisome proliferator-activated receptor alpha (PPARalpha) signaling pathway (AID 651778); conditions: PathHunter PPARalpha complementation, chemiluminescence, 6 h; max response: stronger effect = higher value; also: potency is read from the fitted curve at half-maximal effect; as to max response: % of control where 0% means no effect
# How it was run: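 Chemiluminescence from complemented enzyme reported PPARalpha activation in cells after 6 hr of compound treatment at 37 C. The detection reagent was incubated for 60 min at room temperature, and compounds were scored as agonists.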
# [20] = target: Nuclear receptor ROR-gamma (Homo sapiens) (UniProt P51449); assay: qHTS assay for small molecule antagonists of the retinoid-related orphan receptor gamma (ROR-gamma) signaling pathway (AID 651802);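 also: CHO cells with doxycycline-induced ROR-gamma expression; luciferase reporter luminescence driven by ROR response element; % is scaled to controls: 0 for no effect and ±100 for the full control effect; nearly all actives have a fitted effect of over 60% in size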
# How it was run: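 CHO, TET-inducible ROR + RORE-LUC reporter, 1536-well qHTS. Compound pinned, doxycycline added, 16hr 37C/5% CO2. ONE-Glo, 30 min RT, luminescence; signal drop scored as antagonism.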
# Chain of Tyrosine-protein kinase Yes (Homo sapiens) (P07947 whole entry, looked up): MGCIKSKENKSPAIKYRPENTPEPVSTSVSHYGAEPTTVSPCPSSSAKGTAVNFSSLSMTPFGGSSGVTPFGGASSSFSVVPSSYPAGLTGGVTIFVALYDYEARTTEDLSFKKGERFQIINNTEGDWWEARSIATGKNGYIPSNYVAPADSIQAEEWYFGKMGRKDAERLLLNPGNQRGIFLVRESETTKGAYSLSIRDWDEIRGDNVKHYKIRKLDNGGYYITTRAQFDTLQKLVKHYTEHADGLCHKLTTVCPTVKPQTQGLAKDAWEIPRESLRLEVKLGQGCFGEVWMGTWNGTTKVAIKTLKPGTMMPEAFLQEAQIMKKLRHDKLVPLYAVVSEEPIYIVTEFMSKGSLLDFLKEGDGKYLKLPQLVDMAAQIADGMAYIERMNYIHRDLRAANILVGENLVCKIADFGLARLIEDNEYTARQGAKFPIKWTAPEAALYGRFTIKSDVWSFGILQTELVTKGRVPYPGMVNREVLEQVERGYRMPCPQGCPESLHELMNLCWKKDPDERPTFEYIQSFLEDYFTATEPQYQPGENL
# Chain of Glucagon-like peptide 1 receptor (Homo sapiens) (P43220 whole entry, looked up): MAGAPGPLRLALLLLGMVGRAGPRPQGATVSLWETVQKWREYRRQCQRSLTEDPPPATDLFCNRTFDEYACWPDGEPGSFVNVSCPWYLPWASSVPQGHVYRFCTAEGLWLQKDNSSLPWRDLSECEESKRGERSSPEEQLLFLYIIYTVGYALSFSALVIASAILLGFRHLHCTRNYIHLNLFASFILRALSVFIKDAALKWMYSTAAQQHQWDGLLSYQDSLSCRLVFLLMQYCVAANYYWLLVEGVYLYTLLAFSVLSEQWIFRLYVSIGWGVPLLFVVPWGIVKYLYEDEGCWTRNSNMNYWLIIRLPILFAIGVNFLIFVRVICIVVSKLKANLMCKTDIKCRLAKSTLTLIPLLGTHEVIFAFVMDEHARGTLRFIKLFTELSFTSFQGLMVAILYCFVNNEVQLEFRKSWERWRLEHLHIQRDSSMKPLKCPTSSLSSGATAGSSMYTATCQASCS
# Chain of Peroxisome proliferator-activated receptor alpha (Homo sapiens) (Q07869 whole entry, looked up): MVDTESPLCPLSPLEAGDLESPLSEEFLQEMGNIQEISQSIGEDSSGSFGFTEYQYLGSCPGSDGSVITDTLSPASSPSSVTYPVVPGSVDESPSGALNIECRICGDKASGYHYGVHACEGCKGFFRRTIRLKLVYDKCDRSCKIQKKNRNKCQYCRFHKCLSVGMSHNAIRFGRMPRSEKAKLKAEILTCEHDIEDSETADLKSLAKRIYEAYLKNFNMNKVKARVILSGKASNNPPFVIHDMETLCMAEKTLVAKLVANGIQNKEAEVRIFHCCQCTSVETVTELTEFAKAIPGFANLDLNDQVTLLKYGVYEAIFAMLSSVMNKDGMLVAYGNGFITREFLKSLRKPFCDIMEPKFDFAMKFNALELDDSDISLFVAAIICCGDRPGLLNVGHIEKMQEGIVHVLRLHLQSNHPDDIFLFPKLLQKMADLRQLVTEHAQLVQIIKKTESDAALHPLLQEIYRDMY
# Chain of Nuclear receptor ROR-gamma (Homo sapiens) (P51449 whole entry, looked up): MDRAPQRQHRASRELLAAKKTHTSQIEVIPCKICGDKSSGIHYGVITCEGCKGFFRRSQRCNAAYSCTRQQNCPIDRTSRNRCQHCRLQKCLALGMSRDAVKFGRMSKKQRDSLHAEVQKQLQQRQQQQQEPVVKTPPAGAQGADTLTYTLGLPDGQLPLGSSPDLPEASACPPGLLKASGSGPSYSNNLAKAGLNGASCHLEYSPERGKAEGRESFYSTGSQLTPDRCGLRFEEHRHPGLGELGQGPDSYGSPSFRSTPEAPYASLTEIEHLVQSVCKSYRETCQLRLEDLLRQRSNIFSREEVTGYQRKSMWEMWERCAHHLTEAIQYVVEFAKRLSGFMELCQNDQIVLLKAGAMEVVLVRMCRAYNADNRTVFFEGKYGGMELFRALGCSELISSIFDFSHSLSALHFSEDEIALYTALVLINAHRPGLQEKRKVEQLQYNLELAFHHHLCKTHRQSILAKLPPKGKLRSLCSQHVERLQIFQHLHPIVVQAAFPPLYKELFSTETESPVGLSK
# Chain of Tumor necrosis factor (Homo sapiens) (P01375 whole entry, looked up): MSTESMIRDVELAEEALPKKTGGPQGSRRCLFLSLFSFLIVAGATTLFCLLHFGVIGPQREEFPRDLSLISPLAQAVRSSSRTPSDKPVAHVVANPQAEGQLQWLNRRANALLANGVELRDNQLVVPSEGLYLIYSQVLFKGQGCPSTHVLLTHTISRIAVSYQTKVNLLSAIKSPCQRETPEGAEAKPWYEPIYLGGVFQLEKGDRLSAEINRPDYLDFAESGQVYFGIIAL
smiles,measurement,setting,value
COc1cc(C)c(Sc2cnc(NC(=O)c3ccc(CNC(C)C(C)(C)C)cc3)s2)cc1C(=O)N1CCN(C(C)=O)CC1 (centres undefined),outcome,[1],inactive
same,Potency,[2],26.6 µM (active)
same,viability (% of control),[3],18.7%
same,"viability, percent of control",[4],12.9%
same,Potency,[5],54.7 nM (active)
COc1cc2c(cc1OC)[C@@H]1C(=O)c3ccc4c(c3O[C@@H]1CO2)C=CC(C)(C)O4,Potency,[6],26.4 µM (active)
same,outcome,[1],inactive
same,Potency,[2],inactive
same,viability (% of control),[3],2.43%
same,"viability, percent of control",[4],18.7%
same,Potency,[7],inactive
same,Potency,[5],inactive
Cn1c(Nc2ccc(C(F)(F)F)cc2)nc2cc(Oc3ccnc(-c4ncc(C(F)(F)F)[nH]4)c3)ccc21,Potency,[6],20.9 µM (active)
same,outcome,[1],inactive
same,Potency,[2],1.33 µM (active)
same,viability (% of control),[3],15.6%
same,"viability, percent of control",[4],33%
same,Potency,[8],16.6 µM (active)
same,Potency,[7],inactive
CN[C@H](CC(C)C)C(=O)N[C@H]1C(=O)N[C@@H](CC(N)=O)C(=O)N[C@@H]2C(=O)N[C@H]3C(=O)N[C@H](C(=O)N[C@H](C(=O)O)c4cc(O)cc(O)c4-c4cc3ccc4O)[C@H](O)c3ccc(c(Cl)c3)Oc3cc2cc(c3O[C@@H]2O[C@H](CO)[C@@H](O)[C@H](O)[C@@H]2O[C@H]2C[C@](C)(N)[C@H](O)[C@H](C)O2)Oc2ccc(cc2Cl)[C@H]1O,outcome,[9],inactive
same,outcome,[10],inactive
same,outcome,[11],inactive
same,outcome,[12],inactive
Cc1cc(O)c2c(c1)C(=O)c1cccc(O)c1C2=O,Potency,[13],26.6 µM (active)
same,activation,[14],-1.77% (inactive)
same,activation,[15],-0.078% (inactive)
same,outcome,[16],inactive
same,outcome,[17],inactive
same,activation,[18],0.266% (inactive)
same,max response,[19],-1.41% (inactive)
same,outcome,[20],inactive
OC[C@@H](O)[C@@H](O)[C@H](O)[C@@H](O)CO,activation,[14],-2.74% (inactive)
same,activation,[15],-0.0055% (inactive)
same,activation,[18],0.287% (inactive)
same,max response,[19],-1.39% (inactive)
CC(C=CC1=C(C)CCCC1(C)C)=CC=CC(C)=CC(=O)Nc1ccc(O)cc1,activation,[14],0.252% (inactive)
same,activation,[18],-5.07% (inactive)
same,Potency,[19],8.91 µM (active)
COc1ccc2cc([S+]([O-])Cc3ncc(C)c(OC)c3C)nc2c1,outcome,[9],inactive
same,outcome,[10],inactive
same,outcome,[11],inactive
same,outcome,[12],inactive
O=C1c2cccc(O)c2C(=O)c2c(O)cc(CO)cc21,activation,[14],6.22% (inactive)
same,activation,[18],2.38% (inactive)
same,max response,[19],-2.01% (inactive)
N#Cc1ccc(COC[C@H]2O[C@@H](n3c(NCc4ccc(Cl)c(Cl)c4)nc4c(N)ncnc43)[C@@H](O)[C@@H]2O)cc1,outcome,[1],inactive
same,viability (% of control),[3],1.09%
same,"viability, percent of control",[4],17.4%
same,Potency,[7],29.6 µM (active)
same,Potency,[5],487 nM (active)
N#Cc1c(NC(=O)c2cccc3ccccc23)sc2c1CCCC2,Potency,[5],inactive
C=CCNC1=C2C[C@@H](C)C[C@H](OC)[C@@H](O)[C@@H](C)C=C(C)[C@H](OC(N)=O)[C@@H](OC)C=CC=C(C)C(=O)NC(=CC1=O)C2=O,Potency,[5],inactive
O=c1[nH]c(=O)n([C@H]2C[C@@H](O)[C@@H](CO)O2)cc1C=CBr,outcome,[9],inactive
same,outcome,[10],inactive
same,outcome,[11],inactive
same,outcome,[12],inactive
C[C@]12CC[C@@H]3c4ccc(O)cc4CC[C@H]3[C@H]1CC[C@H]2O,activation,[14],13.4% (inactive)
same,activation,[18],2.62% (inactive)
same,max response,[19],-1.17% (inactive)
